# Assay outcomes: PubChem BioAssay, National Center for Advancing Translational Sciences (NCATS)
# This is a sample that favours compounds with a hit; in the whole collection about 1.3% have one here.
# miR-21 act: qHTS Assay for Modulators of miRNAs and/orActivators of miR-21; HeLa miR-21 FLuc reporter, luciferase, 48 h; Potency, µM (top dose mostly 38.3 µM), for inactives: at the top dose activity change, positive = activation, actives largely listed as activators; 340,000 tested, under 10 active; AID 2288, 2010;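 also: % of control where 0% means no effect; miR-21 action dims this reporter so a rising signal means less miR-21 action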
#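 HeLa cells stably expressing CMV-driven firefly luciferase with a downstream miR-21 binding sequence, endogenously expressing miR-21, were treated with titrations (up to about 40uM final) for 48 hours at 37 degree Celsius. Luciferase luminescence was read after lysis.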
# 12-LOX inh: Primary qHTS assay for inhibitors of human arachidonate 12S-lipoxygenase (ALOX12): Round 2. Polyunsaturated fatty acid lipoxygenase ALOX12 (Homo sapiens), P18054. Potency, µM (titrated, usually from 108 µM), for inactives: top-dose activity change, negative = inhibition, usual class: inhibitors. purified 12hLO, xylenol orange hydroperoxide absorbance. actives 1.1% (n = 580,000); also: potency is read from the fitted curve at half-maximal effect; % is scaled to controls: 0 for no effect and ±100 for the full control effect
#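 Purified human 12hLO at 150 nM in 25 mM Hepes, 0.01% Triton X-100, pH 7.0, preincubated 15 min at room temperature with compound. Reaction started with 40 uM arachidonic acid, 30 min at room temperature. Hydroperoxide measured by Fe-xylenol orange, 573/405 nm absorbance ratio.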
# PINK1 expr mod: A Quantitative High throughput Screen to Identify Chemical Modulators of PINK1 Expression. PINK1 immunofluorescence, high-content cytometry, 24 h. Potency, µM (titrated, usually from 76.6 µM), without a hit: at the highest dose activation (PINK1 increase), hits mostly activators. actives 0.2% (n = 410,000); active = well fitted activation curve with a large enough effect; inconclusive = small, poorly fitted or top-dose-only effect; cell line not stated here; also: potency is read from the fitted curve at half-maximal effect; % of control where 0% means no effect; nearly all actives have a fitted effect of over 65% in size
#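 Stable cell line, 250 cells/well, 12 h attachment; compounds pinned at 5 concentrations, 24 h; CCCP control. Fixed with nuclear dye, primary antibodies 12 h at 10 degrees C, secondary plus cell stain; laser-scanning cytometer read.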
# PTHR1 agonist: qHTS for PTHR1 Agonists: Primary Screen; Parathyroid hormone/parathyroid hormone-related peptide receptor (Homo sapiens), Q03431; HEK293 GP2 PTHR1 cells, GloSensor cAMP luminescence, 1 h; Potency, µM (highest dose often 115 µM), for inactives: at the highest dose activation, hits mostly activators; actives 0.075% (n = 410,000); also: potency is read from the fitted curve at half-maximal effect; nearly all actives have a fitted effect of over 55% in size
#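 HEK-293-derived GP2 cells expressing PTHR1 and a GloSensor cAMP reporter, 3,000/well, plated overnight, given luciferin plus IBMX (each 0.5 mM as added) for 1 h at 37 °C, then compound for 1 h at 37 °C. Luminescence was read after 15 min at room temperature.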
# ERG Ets-DNA blk: qHTS for Small Molecule Inhibitors of the ERG Ets/DNA interaction | Potency, µM (highest dose often 76.9 µM), inactives show top-dose FP activity, negative = inhibition, most hits filed as inhibitors | actives 0.028% (n = 370,000) | Transcriptional regulator ERG (Homo sapiens), P11308 | fluorescence polarization, His-ERG Ets domain / labelled DNA; active = well fitted inhibition curve with a large enough effect in the polarisation, with a control signal flat; inconclusive = small, poorly fitted or top-dose-only effect, or effect the other way, or a change in a side signal; inactive = no such curve, though single readings can be large or run the other way; the % refers to the polarisation;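 also: polarization taken with two DNA probes labelled with fluorescein and Texas red; potency is read from the fitted curve at half-maximal effect; % of control where 0% means no effect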
# Target sequence (P11308 whole entry, looked up, the tested form may be a part): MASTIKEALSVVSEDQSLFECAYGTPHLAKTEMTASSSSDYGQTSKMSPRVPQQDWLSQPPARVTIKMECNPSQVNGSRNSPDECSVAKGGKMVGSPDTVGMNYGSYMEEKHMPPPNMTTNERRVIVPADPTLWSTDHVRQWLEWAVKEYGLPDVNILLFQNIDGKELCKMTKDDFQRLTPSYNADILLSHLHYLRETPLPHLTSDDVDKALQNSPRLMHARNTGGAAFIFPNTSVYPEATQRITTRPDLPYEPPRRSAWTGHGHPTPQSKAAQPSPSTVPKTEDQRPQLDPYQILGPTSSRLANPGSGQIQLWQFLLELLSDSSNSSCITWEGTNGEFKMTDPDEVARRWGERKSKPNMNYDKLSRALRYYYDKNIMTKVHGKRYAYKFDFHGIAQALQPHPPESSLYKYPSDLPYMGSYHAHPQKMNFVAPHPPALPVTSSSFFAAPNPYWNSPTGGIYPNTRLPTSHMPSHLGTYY
#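 His-tagged ERG Ets domain (1 uM in the protein solution; 300mM KCl, 50mM Tris-HCl, 1mM EDTA, 1mM DTT, pH 7.5) received compound, then a probe mix of 5 nM fluorescein-DNA and 100nM Texas-615-DNA. Fluorescence polarization was read for both dyes.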
# Giardia kill: Small Molecules that selectively kill Giardia lamblia: qHTS; Giardia lamblia trophozoite viability; activity change, % at 7.66 µM, hits read low; actives 0.15% (n = 340,000); AID 540267, 2011; in the data active = activity change below about -80%; inconclusive = between about -30% and that limit;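 also: parasites exposed to compound for two days anaerobically before the ATP read; % is scaled to controls: 0 for no effect and ±100 for the full control effect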
#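 Media and compound were dispensed first, then trophozoites at 100 cells/well; plates sat 48 hrs at 37 deg C without oxygen before ATP luminescence reagent was added and read after 15-30 min at room temperature.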
# Starred values were filed as active, the others as inactive; i = inactive; ? = inconclusive; / = no result shown; ! = not active in a repeat; [ ] = another dose, or the depositor's remark. Unless noted, calls follow the shape of the dose curve; as a rule, active = well fitted curve in the direction sought with a large enough effect; inconclusive = small, poorly fitted or top-dose-only effect, or another doubt; inactive = no such curve, though single readings can be large; an effect the other way counts as inactive or inconclusive.
SMILES,miR-21 act,12-LOX inh,PINK1 expr mod,PTHR1 agonist,ERG Ets-DNA blk,Giardia kill
Cc1nn(CCc2n[nH]c(=S)n2C)c(C)c1Br,-11.0%,?,-2.7%[38.3 µM],i,10.4%,-7.4
Cc1ccc(-c2csc(Nc3ccc(O)c(C(=O)O)c3)n2)cc1,/,35.5µM*,/,/,/,/
Cc1ccc2nc(N3C(=O)C(O)=C(C(=O)c4ccco4)C3c3cccs3)sc2c1 (stereo not given),-66.9%,17.8µM*,-2.3%[38.3 µM],5.9%[57.5 µM],11.6%,-24.0
CCOc1cc(S(=O)(=O)NCc2ccc(OC)cc2)c(OCC)cc1-n1cnnn1,19.4%,-20.4%,5.62µM*,i,-4.2%,10.0
CCOC(=O)CCC(=O)Nc1ccc(S(=O)(=O)N2CCc3ccccc32)cc1,1.8%,1.2%,1.0%,-46.4%,2.4%,-23.5
O=c1c2nnn(Cc3ccccc3)c2ncn1C/C=C/c1ccccc1,-6.7%,27.9%,0.9%,i,10.5%,-2.0
CCNC(=S)Nc1ccc(C)c(S(=O)(=O)Nc2ccccc2OC)c1,11.8%,-26.4%,1.4%,-14.9%,-7.3%,-15.3
Cc1cccnc1NCc1ccc(O)c2ncccc12,?,?,14.1µM*,i,-14.6%,5.5
COC(=O)c1ccc(/C=N/NC(=O)C2CC(=O)N(c3ccc(F)cc3)C2)cc1 (stereo not given),0.3%,23.1%,0.9%,i,16.3%,24.1
C/C(CCc1oc2ccc(C)cc2c1-c1ccc(C)o1)=N\O,/,39.8µM*!,/,/,/,/
Cc1ccc(S(=O)(=O)N2CCN(CCNC(=O)c3ccc(C(F)(F)F)cc3)CC2)cc1,/,15.8µM*,/,/,/,/
Brc1cccc(/C=N/Nc2ccc3ccccc3c2)c1,/,5.62µM*,/,/,/,/
Cc1ccc(Cc2c[nH]c(=S)s2)cc1,10.2%,35.5µM*,0.5%,-12.9%,5.7%,1.5
N#C/C(=N\Nc1ccc([N+](=O)[O-])cc1)C(N)=S,9.7%,25.1µM*,25.1µM*,-18.5%,19.8%,12.6
CCOc1cc(S(=O)(=O)NCCc2ccc(OC)c(OC)c2)c(OCC)cc1-n1cnnn1,-12.8%,13.8%,8.2%[38.3 µM],i,-1.5%,-6.5
Cl/C(=C/c1ccc(Cl)cc1)c1ncc(-c2ccc(Cl)cc2)o1,/,35.5µM*,/,/,/,/
COc1ccccc1C(=O)N1CCc2nc(C3CC3)nc(-c3ccc(Cl)cc3)c2C1,/,44.7µM*,/,/,/,/
Cc1ccc(/C=c2\sc3nc(-c4ccco4)nn3c2=O)o1,-0.7%,/,3.0%,-22.2%,10.3%,2.9
COc1ccccc1NS(=O)(=O)c1cc(NC(=S)Nc2cc(C)cc(C)c2)ccc1Cl,0.6%,?,44.7µM*,-33.0%,9.9%,-14.7
Cc1ccccc1N1CCN(Cc2ccc(Br)o2)CC1,-1.3%,?,12.4%,i,-6.2%,1.0
COC(=O)c1c(-c2ccccc2)c(-c2ccccc2)nn(C)c1=O,8.0%,-9.8%,-1.2%,-19.6%,7.0%,-3.1
Cc1cnc(C(=O)N[C@@H]2CCC[C@@H]2C(=O)NC2CCCCCC2)cn1,/,79.8%,/,/,/,/
COc1cccc(C2CC(=O)Nc3nc(N)sc32)c1OCc1ccc(F)cc1 (stereo not given),/,2µM*,/,/,/,/
Cc1ccc(S(=O)(=O)NC(C(=O)Oc2ccc3c(C(F)(F)F)cc(=O)oc3c2)c2ccccc2)cc1 (stereo not given),0.2%,50.1µM*,1.5%,i,-0.4%,8.8
CCN(CC)c1ccc(C(=O)NCc2nnc3cc(-c4nc(C)no4)ccn23)cc1,/,2.8%,/,/,/,/
SMILES,miR-21 act,12-LOX inh,PINK1 expr mod,PTHR1 agonist,ERG Ets-DNA blk,Giardia kill
CCOC(=O)C(CCc1nnc(N)s1)C(=O)OCC,-1.2%,26.3%,3.0%[38.3 µM],-15.2%[57.5 µM],/,13.2
O=C(O)c1ccc(Nc2nc(-c3ccc(Cl)cc3)cs2)cc1O,/,10µM*,/,/,/,/
CCOc1ccc2nc(NC(=O)CSc3nc(-c4ccccc4)c(C#N)c(=O)[nH]3)sc2c1,-20.8%,?,0.5%,16.0%,-3.2%,-10.1
CCOC(=O)/C(C#N)=N/Nc1ccc(S(=O)(=O)N2CCc3ccccc32)cc1,22.1%,?,15.8µM*,-35.2%,-0.3%,-2.7
Cc1ccc(N(CC(=O)NCCSCc2ccco2)S(=O)(=O)c2ccc(F)cc2)cc1,9.6%,-10.1%,0.6%,i,-14.8%,8.8
COCCCn1c(=O)/c(=C\c2ccccc2OC(F)F)s/c1=C(/C#N)C(N)=O,-3.7%,-2.3%,35.5µM*,i,26.6%,5.3
CN1CCN(c2cc3c(c4c2[nH]c2ccccc24)C(=O)CC(C)(C)C3)CC1,?,39.8µM*,1.2%,-20.5%,-0.4%,-11.6
Cc1ccccc1C(=O)N1CCN(c2ccc(NC(=O)CSc3ccc(Cl)cc3)cc2)CC1,27.9%,4.2%,-0.9%,-15.7%[57.5 µM],4.6%,-4.8
COc1ccc2nc(C)cc(N/N=C/c3ccc(F)cc3)c2c1,?,?,-1.1%,i,1.6%,-80.6*
c1ccc(Sc2ccncc2)cc1,/,5.8%,-0.2%,i,/,/
CCOCCCNC(=O)c1c(C)noc1-c1cc(OC)c(OC)c(OC)c1,/,39.4%,/,/,/,/
COc1cccc(Nc2nc3ccccc3c(=O)[nH]2)c1,-7.9%,-13.0%,-0.1%,-3.9%,-6.7%,-1.7
Cc1ccc(NC(=S)Nc2ccc(C(C)C)cc2)cc1S(=O)(=O)N1CCCCCC1,28.9%,?,11.2µM*,-42.0%,-2.9%,-5.4
CN1CCN(c2ccc(Cl)cc2NC(=O)c2cc(=O)[nH]c3ccccc23)CC1,/,-1.2%,0.5%,i,-0.3%,0.3
N#C/C(=N\Nc1ccc(S(=O)(=O)N2CCCCC2)cc1)C(N)=S,15.4%,50.1µM*,1.9%,-19.5%,-3.6%,0.7
Cc1nn(CCc2n[nH]c(=S)n2C2CCCCC2)c(C)c1Br,-12.3%,22.4µM*,-2.7%[38.3 µM],i,2.7%,11.1
NC(=O)C1(N2CCCCC2)CCN(Cc2ccc(Br)cc2)CC1,7.1%,35.8%,-0.3%,i,-6.6%,2.5
COc1cccc(C2CC(c3cccc(NS(C)(=O)=O)c3)=NN2C(=O)c2ccccc2)c1OC (stereo not given),8.3%,-26.2%,0.9%,-4.4%,2.0%,9.9
CN1C(=O)/C(=C\c2ccccc2OCc2ccccc2)SC1=S,1.3%,14.1%,?,i,3.3%,-21.4
COc1cc2c(cc1OC)C(c1ccc(-c3ccccc3Cl)o1)=NCC2,5.6%,39.8µM*,1.2%[38.3 µM],i,3.0%,5.4
CCN(CC)c1ccc(NC(=O)c2ccccc2Br)cc1S(=O)(=O)Nc1ccccc1OC,-10.8%,35.5µM*,0.8%,i,-4.1%,24.0
Cc1cccc(N2CCN(Cc3ccc(Br)o3)CC2)c1C,7.3%,0.562µM*,16.9%,i,1.4%,-8.1
